Bioassay records: PubChem, National Center for Advancing Translational Sciences (NCATS)
This is a sample that favours compounds with a hit; in the whole collection about 3.2% have one here.
RE007 growth inh: less growth of the S. pombe RE007 Vpr strain; Potency, µM (doses to about 92.2 µM), for the others: at the highest dose activity change, negative = less growth, hits mostly inhibitors; 360,000 compounds, 0.21% hits; AID 651644; S. pombe RE007 Vpr strain, BacTiter-Glo ATP luminescence, 24 h; active means well fitted falling curve with a large enough effect; inconclusive means small, poorly fitted or top-dose-only effect; inactive means no such curve, though single readings can be large or run the other way; further: nearly all actives have a fitted effect of over 50% in size
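Fission yeast strain RE007, carrying one chromosomally integrated HIV-1 vpr copy, was seeded at OD 0.01 in PMG+AL medium with 23 nL pinned compound. After 24 h at 30 °C and 99% humidity, viability was read by BacTiter-Glo luminescence.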
AmpC inh no detg: blocks E. coli AmpC beta-lactamase in detergent-free assay. P00811. AmpC nitrocefin hydrolysis, absorbance 480 nm, 0.0001% Triton. Potency, µM (series often up to 57.1 µM), for the others: top-dose activity change, negative = inhibition, hits mostly inhibitors. 330,000 compounds, 0.52% hits. AID 485341;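 further: plate controls were no compound for no effect and no enzyme for full effect; nearly all actives have a fitted effect of over 20% in size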
Target sequence (P00811 whole entry, looked up): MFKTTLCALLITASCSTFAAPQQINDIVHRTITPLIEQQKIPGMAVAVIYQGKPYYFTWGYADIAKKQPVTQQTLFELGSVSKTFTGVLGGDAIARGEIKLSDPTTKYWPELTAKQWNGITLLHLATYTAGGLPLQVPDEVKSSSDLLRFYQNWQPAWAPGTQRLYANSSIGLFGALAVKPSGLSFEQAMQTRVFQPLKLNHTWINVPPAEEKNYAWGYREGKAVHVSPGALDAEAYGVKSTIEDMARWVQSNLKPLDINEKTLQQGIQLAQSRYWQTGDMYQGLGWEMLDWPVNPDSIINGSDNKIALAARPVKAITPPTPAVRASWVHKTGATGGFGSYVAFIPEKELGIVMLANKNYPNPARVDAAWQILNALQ
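AmpC (5.3 nM in the dispensed reagent) in 20 mM phosphate pH 7.0 with 0.01% (detergent screen) or 0.0001% Triton X-100 was preincubated with compounds for 15 min at room temperature. Nitrocefin was then added from an 800 uM solution, and hydrolysis was followed at 480 nm.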
AmpC inh detg: blocks E. coli AmpC beta-lactamase in detergent assay. AmpC hydrolysis of nitrocefin, absorbance 480 nm, 0.01% Triton. AID 485294. Potency, µM (doses to about 114 µM), inactives show at the highest dose activity change, negative = inhibition, hits mostly inhibitors. 370,000 compounds, 0.041% hits;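 further: 0% = no-compound wells and -100% = no-enzyme wells; nearly all actives have a fitted effect of over 25% in size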
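AmpC (5.3 nM in the dispensed reagent) in 20 mM phosphate pH 7.0 with 0.01% (detergent screen) or 0.0001% Triton X-100 was preincubated with compounds for 15 min at room temperature. Nitrocefin was then added from an 800 uM solution, and hydrolysis was followed at 480 nm.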
AMA1-RON2 inh: disrupts binding of P. falciparum AMA1 to RON2; AlphaScreen AMA1-biotinylated RON2 peptide binding; Potency, µM (highest dose often 58.2 µM), for inactives: at the top dose activity change, negative = inhibition, most hits filed as inhibitors; 360,000 compounds, 0.2% hits; AID 720542;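 further: 0% = vehicle wells and -100% = peptide control; nearly all actives have a fitted effect of over 45% in size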
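AMA1 (3D7) with his tag at 25 nM final met compounds first, then biotinylated RON2 peptide at 25 nM; detection used donor plus acceptor beads, 10 µg/mL apiece, read by AlphaScreen after 30 min at room temperature.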
Sm TGR inh: S. mansoni TGR enzyme inhibition | Q962Y6 | purified TGR, DTNB reduction, TNB absorbance 405 nm | Potency, µM (titrated, usually from 114 µM), for the others: top-dose activity change, negative = inhibition, usual class: inhibitors | 360,000 compounds, 3% hits | AID 485364; further: nearly all actives have a fitted effect of over 60% in size
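Kinetic colorimetric format: TGR-catalysed, NADPH-driven DTNB reduction monitored via TNB absorbance. Enzyme dispensed at 20 nM; compound exposure 15 min at room temperature before reaction start.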
Active calls of the source: *. Unless noted, the call rests on the fitted dose curve; in most records, active means well fitted curve in the direction sought with a large enough effect; inconclusive means small, poorly fitted or top-dose-only effect, or another doubt; inactive means no such curve, though single readings can be large; an effect the other way counts as inactive or inconclusive. Unless noted, on the % scale 0 is the no-effect control and ±100 the full control effect; potency means the concentration at half of the fitted maximal effect.

Screening O=c1c2ccccc2sn1-c1ccc(S(=O)(=O)N2CCCCC2)cc1 returned RE007 growth inh 1% and AMA1-RON2 inh -1%.
`CCOC(=O)C1CCCN(c2c(NCCc3ccc(C)cc3)c(=O)c2=O)C1` (stereo unspecified) gave RE007 growth inh 7%, AmpC inh no detg -8%, AmpC inh detg -2%, AMA1-RON2 inh -1% and Sm TGR inh 0%.
`CCCNC(=O)COC(=O)c1ccccc1C(=O)c1ccc(Cl)c([N+](=O)[O-])c1` gave RE007 growth inh 11%, AmpC inh no detg 9%, AmpC inh detg inconclusive, AMA1-RON2 inh 13% and Sm TGR inh inconclusive.
`O=C(NCCc1ccc(Cl)cc1)C(=O)NCC(c1cccs1)S(=O)(=O)c1ccccc1` (stereo unspecified) gave AmpC inh detg 1% and Sm TGR inh -35%.
`CCNC(=O)c1c(NC(=O)c2nc(S(=O)(=O)CC)ncc2Cl)sc2c1CCCC2` gave AmpC inh detg -7% and Sm TGR inh -7%.
Screening Cc1ccc(C(C)C)c(OCCCn2ccnc2C)c1 returned RE007 growth inh 5%, AmpC inh no detg 40%, AmpC inh detg -14%, AMA1-RON2 inh -28% and Sm TGR inh 89µM*.
O=C(COc1ccccc1)NC1C(=O)N2C(C(=O)O)=C(Cl)CSC12 (stereo unspecified) was read as RE007 growth inh 4%, AmpC inh no detg -19%, AmpC inh detg -15%, AMA1-RON2 inh -9% and Sm TGR inh inconclusive.
For COc1ccc(C2C=C(c3ccccc3)Nc3ncnn32)cc1 (stereo unspecified) the results were RE007 growth inh -2%, AmpC inh no detg -33%, AmpC inh detg -10%, AMA1-RON2 inh 8% and Sm TGR inh 32µM*.
For CCOc1ccc2nc(N3C(=O)C(O)=C(C(=O)c4ccco4)C3c3ccco3)sc2c1 (stereo unspecified) the results were RE007 growth inh -7%, AmpC inh no detg -49%, AmpC inh detg 3%, AMA1-RON2 inh -5% and Sm TGR inh -33%.
`CC(=O)c1cccc(NC(=O)/C(=C/c2ccco2)NC(=O)c2ccco2)c1` gave RE007 growth inh 1%, AmpC inh no detg -15%, AmpC inh detg 3%, AMA1-RON2 inh 3% and Sm TGR inh 1%.
CN(C)c1ccc(CNC(=O)c2ccc(Cn3c(SCc4ccccc4)nc4cccnc43)cc2)cc1 was read as AmpC inh detg 21% and Sm TGR inh 0%.
`CCCN1CCOC(CC(=O)Nc2ccc([N+](=O)[O-])cc2)C1=O` (stereo unspecified) gave RE007 growth inh inconclusive, AmpC inh no detg -33%, AmpC inh detg 6%, AMA1-RON2 inh 25% and Sm TGR inh 28µM*.
For O=S(=O)(NCCc1nnc2ccc(SCc3ccccc3Cl)nn12)c1ccccc1 the results were AmpC inh detg -1% and Sm TGR inh 1%.
Screening CC(=O)N1CCC2(CC1)C(C#N)=C(N)OC1=C2C(=O)CC(C)(C)C1 returned RE007 growth inh -1%, AmpC inh no detg -16%, AmpC inh detg -1%, AMA1-RON2 inh 11% and Sm TGR inh -8%.
Screening C=CCn1c(O)c(C(CC)=Nc2ccc(N(C)C)cc2)c(=O)[nH]c1=O returned RE007 growth inh 8%, AmpC inh no detg -28%, AmpC inh detg -7%, AMA1-RON2 inh inconclusive and Sm TGR inh 32µM*.
COc1cc(C(=O)Nc2ccc(OCc3cc(=O)n4cccc(C)c4n3)cc2)cc(OC)c1OC was read as AmpC inh detg 0% and Sm TGR inh 2%.
`Cc1ccc(S(=O)(=O)N(CC(=O)NCCSCc2ccco2)c2ccc(F)cc2)cc1` gave AmpC inh no detg -2%, AmpC inh detg 1% and Sm TGR inh 13µM*.
For Cc1nc2c(c(C)c1CCC(=O)NCc1ccc(F)cc1)c(=O)n(C)c(=O)n2C the results were AmpC inh detg -9% and Sm TGR inh -6%.
For O=C(Nc1ccccc1)NC1(C(=O)NCCCN2CCOCC2)CCCCC1 the results were RE007 growth inh 3%, AmpC inh no detg -8%, AmpC inh detg -21%, AMA1-RON2 inh 0% and Sm TGR inh -32%.
COc1ccc(NC(=O)/C=C/c2ccc(Br)o2)cn1 was read as RE007 growth inh -10%, AmpC inh no detg -29%, AmpC inh detg -7%, AMA1-RON2 inh 0% and Sm TGR inh 11µM*.
O=C(O)CCCC(=O)Nc1nc2n(n1)C(c1ccc(F)cc1)CC(c1ccc(Cl)cc1)N2 (stereo unspecified) was read as RE007 growth inh -8%, AmpC inh no detg -14%, AmpC inh detg -2%, AMA1-RON2 inh -6% and Sm TGR inh -22%.
`O=C(O)/C=C/C(=O)Nc1ccccc1C(=O)Nc1ccccc1` gave RE007 growth inh -3%, AmpC inh no detg -27%, AmpC inh detg -7%, AMA1-RON2 inh 0% and Sm TGR inh 35µM*.
`O=C(c1ccc(CS(=O)(=O)c2c(Cl)cccc2Cl)o1)N1CCCC1` gave RE007 growth inh 6%, AmpC inh no detg -2%, AmpC inh detg -6%, AMA1-RON2 inh 4% and Sm TGR inh 35µM*.
`Cc1ccc(CNC(=O)[C@H]2C[C@@H]2[C@H](NP(=O)(c2ccccc2)c2ccccc2)c2ccccc2)o1` gave RE007 growth inh -11%, AmpC inh no detg 28%, AmpC inh detg inconclusive, AMA1-RON2 inh 0% and Sm TGR inh 50µM*.
CC(=O)CCc1oc2ccc(NC(C)=O)cc2c1-c1ccc(C)o1 was read as RE007 growth inh 4%, AmpC inh no detg 10%, AmpC inh detg 0%, AMA1-RON2 inh -5% and Sm TGR inh 20µM*.
Cc1c(Cl)cccc1N1C(=O)CC(N(O)c2ccccc2)C1=O (stereo unspecified) was read as RE007 growth inh -6%, AmpC inh no detg -23%, AmpC inh detg inconclusive, AMA1-RON2 inh -18% and Sm TGR inh 13µM*.
CCn1c2c(c(=O)n3ncc(C(=O)Nc4ccc(F)cc4Cl)c13)CN(Cc1ccc(OC)cc1)CC2 was read as AmpC inh detg 3% and Sm TGR inh -17%.
`O=C1C2C3C=CC(CO)(O3)C2C(=O)N1c1ccccc1-c1ccccc1` (stereo unspecified) gave RE007 growth inh 13µM*, AmpC inh no detg -26%, AmpC inh detg inconclusive, AMA1-RON2 inh -2% and Sm TGR inh 0.32µM*.
`COC(=O)[C@]1(Cc2ccccc2)N[C@H](c2ccc(-c3cccc(Cl)c3)c(OC)c2)[C@@H]2C(=O)N(C)C(=O)[C@@H]21` gave RE007 growth inh -11% and AMA1-RON2 inh -2%.
`Clc1nssc1=Nc1nncs1` gave RE007 growth inh -1%, AmpC inh no detg -4%, AmpC inh detg 1%, AMA1-RON2 inh 16% and Sm TGR inh 50µM*.
For COc1cccc(-c2nc(CS(=O)CC(=O)O)c(C)o2)c1 (stereo unspecified) the results were RE007 growth inh 4%, AmpC inh no detg -13%, AmpC inh detg -1%, AMA1-RON2 inh 5% and Sm TGR inh inconclusive.
